Data reported in ChEMBL document CHEMBL4513141, “CO-ADD screening of NIH (USA) - Clinical Collection” (2021).
Entries with a potency or affinity are not part of this list.

Assays:
Klebsiella pneumoniae = details: Concentration 20 uM; ASSAY_TEST Inhibition of Bacterial Growth; detection method Absorption (OD600); MEDIA CAMHB; plate type 384well; NBS; CORNING #3640; time 18 hr
Candida albicans = details: 20 µM
Cryptococcus neoformans = details: Concentration 20 uM; ASSAY_TEST Inhibition of Fungal Growth; detection method Resazurin; Absorption (OD600-OD570); plate type 384well; NBS; CORNING #3640

CC(C)Oc1ccc2c(=O)c(-c3ccccc3)coc2c1 [IPRIFLAVONE]
Inhibition (Klebsiella pneumoniae): 12.22%
Inhibition (Candida albicans): 3.92%
Inhibition (Cryptococcus neoformans): 2.68%

C[C@H]1[C@@H](OC(=O)CCC(=O)O)O[C@@H]2O[C@@]3(C)CC[C@H]4[C@H](C)CC[C@@H]1[C@@]24OO3
Inhibition (Klebsiella pneumoniae): 13.77%
Inhibition (Candida albicans): 26.5%
Inhibition (Cryptococcus neoformans): -1.11%

C=CCc1ccc(O)c(-c2ccc(O)c(CC=C)c2)c1 [HONOKIOL]
Inhibition (Klebsiella pneumoniae): 7.54%
Inhibition (Candida albicans): 3.92%
Inhibition (Cryptococcus neoformans): 0.25%
